Results filed as inconclusive are left out. Values without a mark were called inactive. Calls of active or inactive are those of the source. Calls come from the whole dose curve; as a rule, active = well fitted inhibition curve with a large enough effect; inconclusive = small, poorly fitted or top-dose-only effect; inactive = no such curve, though single readings can be large or run the other way.
assay: Primary qHTS for inhibitors of nuclear receptor binding SET domain protein 2 (NSD2) in an RCH-ACV wild type WT cells (2C) (AID 1645877); details: RCH-ACV (leukaemia line) NSD2 WT (2C) viability, CellTiter-Glo, 72 h; series mostly up to 44.9 µM; activity change, negative = cell killing: at the top concentration; note: nearly all actives have a fitted effect of over 70% in size
% is set by controls: 0 for no effect and ±100 for the full control effect; potency is the fitted concentration of half-maximal effect.

SMILES | activity change, negative = cell killing | Potency | outcome
CC1CCC2(C(=O)OC3OC(CO)C(O)C(O)C3O)CCC3(C)C(=CCC4C5(C)CC(O)C(O)C(C)(C(=O)O)C5CCC43C)C2C1(C)O (stereo unspecified) | 1.03% [at 17.3 µM] |  | 
C=C1C[C@]23C[C@H]1CC[C@H]2[C@]1(C)CCC[C@@]2(CO)C(=O)O[C@H]([C@H]21)[C@@H]3O | -20.8% |  | 
C[C@@H]1CCN(C(=O)CC#N)C[C@@H]1N(C)c1ncnc2[nH]ccc12 |  | 23.5 µM (active) | 
C=C1CC/C=C(/CO)C(=O)C[C@@H]2[C@@H]1CC2(C)C | -9.23% |  | 
CC12CC34C=CC(=O)C(C)(CCC(=O)O)C3C(CC1C4)O2 (stereo unspecified) | -5.35% |  | 
C[C@@H]1C[C@H](O)/C=C/[C@H](O)[C@@H](O)CC(=O)O1 |  |  | inactive
C[C@@H]1O[C@@H](OC[C@H]2O[C@@H](OCC3CCC4CC3C4(C)C)[C@H](O)[C@@H](O)[C@@H]2O)[C@H](O)[C@H](O)[C@H]1O (stereo partly specified) | -0.168% [at 17.3 µM] |  | 
CC1=C(CC(=O)O)c2cc(F)ccc2C1=Cc1ccc(S(C)(=O)=O)cc1 | -4.73% |  | 
COc1c(OC2OC(CO)C(O)C(O)C2O)ccc(O)c1C(=O)OCc1ccccc1O[C@@H]1O[C@H](CO)[C@@H](O)[C@H](O)[C@H]1O (stereo partly specified) | -4.51% [at 17.3 µM] |  | 
COC1=CC(=O)O[C@@H](CCc2ccccc2)[C@@H]1O | -7.58% |  | 
C=C1[C@H]2CC[C@]3(O)[C@@](CC[C@@H]4[C@](C)(C(=O)O)CCC[C@]43C)(C2)[C@H]1OC(=O)/C(C)=C\C | -5.69% [at 17.3 µM] |  | 
O=c1c2ccccc2nc2n1CCC2O (stereo unspecified) | -6.77% [at 91.9 µM] |  | 
C=CC(C)(O)CO[C@@H]1O[C@H](CO)[C@@H](O)[C@H](O)[C@H]1O (stereo partly specified) | -5.05% |  | 
C=C1[C@H]2[C@H](O[C@@H]3O[C@H](COC(=O)/C=C/c4cc(OC)c(O)c(OC)c4)[C@@H](O)[C@H](O)[C@H]3O)OC=C(C(=O)O)[C@H]2C[C@@H]1O | 3.81% [at 17.3 µM] |  | 
CC(=O)O[C@@H]1C[C@]2(C)[C@@]3(CCC4[C@@]5(C)CC[C@H](O[C@@H]6O[C@H](C(=O)O)[C@@H](O)[C@H](O[C@@H]7O[C@H](CO)[C@H](O)[C@H](O)[C@H]7O[C@@H]7O[C@@H](C)[C@H](O)[C@@H](O)[C@H]7O[C@@H]7OC[C@](O)(CO)[C@H]7O)[C@H]6O[C@@H]6O[C@H](CO)[C@H](O)[C@H](O)[C@H]6O)C(C)(C)C5CC[C@]42C)O[C@@H](O)[C@]12C3CC(C)(C)[C@@H](OC(=O)/C=C/c1ccc(O)c(O)c1)[C@@H]2OC(=O)/C=C/c1ccccc1 (stereo partly specified) | -4.25% [at 9.23 µM] |  | 
CC(C)CC(=O)n1cc(C(N)=O)c(=O)cc1C(O)c1ccccc1 (stereo unspecified) |  |  | inactive
CC(=O)NC(CCC(=O)O)C(=O)NCCc1ccc(O)cc1 (stereo unspecified) |  |  | inactive
CCN[C@@H]1C[C@H](N)[C@@H](O[C@H]2OC(CN)=CC[C@H]2N)[C@H](O)[C@H]1O[C@H]1OC[C@](C)(O)[C@H](NC)[C@H]1O | -22.9% [at 17.3 µM] |  | 
CCCC(N[C@@H](C)C(=O)N1[C@H](C(=O)O)C[C@@H]2CCCC[C@@H]21)C(=O)OCC (stereo partly specified) |  |  | inactive
C=CC(C)(C)O[C@@H]1O[C@H](CO[C@@H]2OC[C@](O)(CO)[C@H]2O)[C@@H](O)[C@H](O)[C@H]1O |  |  | inactive
CC(C)=CC/C=C(/C)[C@H]1CC[C@]2(C)[C@@H]1[C@H](O)CC1[C@@]3(C)CC[C@H](O)C(C)(C)[C@@H]3[C@@H](O[C@@H]3O[C@H](CO)[C@@H](O)[C@H](O)[C@H]3O[C@@H]3O[C@@H](C)[C@H](O)[C@@H](O)[C@H]3O)C[C@]12C (stereo partly specified) | -2.75% [at 17.3 µM] |  | 
C/C=C(/C)C(=O)O[C@H]1C=C(C)C[C@H](OC(=O)c2ccc(O)cc2)C2[C@](O)(C(C)C)CC[C@@]21C (stereo partly specified) |  |  | inactive [at 17.3 µM]
C[C@@H]1O[C@@H](O[C@@H]2[C@@H](O)[C@@H](O)[C@H](O[C@@H]3[C@@H](O)[C@@H](O[C@]4(CO)O[C@H](CO)[C@@H](O)[C@@H]4OC(=O)/C=C/c4ccc(O)cc4)O[C@H](CO)[C@H]3OC(=O)/C=C/c3ccc(O)cc3)O[C@H]2C)[C@H](O)[C@H](O)[C@H]1O | 1.92% [at 9.23 µM] |  | 
O=C(/C=C/c1ccc(O)cc1)OCC1=C[C@@H](O)[C@@H]2C=CO[C@@H](O[C@@H]3O[C@H](CO)[C@@H](O)[C@H](O)[C@H]3O)[C@H]12 | -3.26% [at 17.3 µM] |  | 
C=CC(C)(O)CC/C=C(\C)C(=O)OCC1OC(OC2CCC3(C)C(CCC4(C)C3CC=C3C5CC(C)(C)C(O)CC5(C(=O)O)CCC34C)C2(C)C)C(O)C(OC2OC(CO)C(O)C(OC3OC(CO)C(O)C(OC4OC(COC5OC(CO)C(O)C(O)C5O)C(O)C(O)C4O)C3O)C2O)C1O (stereo unspecified) | 4.93% [at 9.23 µM] |  | 
CC(=O)N[C@H]1[C@H](O[C@H]2CC[C@@]3(C)C(CC[C@]4(C)C3CC=C3C5CC(C)(C)CC[C@]5(C(=O)O)[C@H](O[C@@H]5O[C@H](CO)[C@@H](O)[C@H](O)[C@H]5O)C[C@]34C)C2(C)C)O[C@H](CO[C@@H]2OC[C@H](O)[C@H](O)[C@H]2O[C@@H]2OC[C@@H](O)[C@H](O)[C@H]2O)[C@@H](O)[C@@H]1O (stereo partly specified) | -14.8% [at 9.23 µM] |  | 
